Source: PubChem BioAssay
In the library only some 2.4% were active in any assay of this set; here they are far more common.
ABHD5 PLIN5 PPI = ABHD5-PLIN5 interaction inhibitors, primary screen, cell lysate, split luciferase complementation, luminescence | actives 0.78% (n = 360,000) | Split G. princeps luciferase complementation, 4 h | AID 602281, 2012 | inhibition, % at 4 µM | Perilipin-5 (Homo sapiens) + 1-acylglycerol-3-phosphate O-acyltransferase ABHD5 (Homo …;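 active = inhibition above the mean inhibition across every tested compound plus 3 SD, cut at about 22% in these data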
TLR9-MyD88 inh = inhibitors of TLR9-MyD88 association in cells, primary screen, cell-based, CHO, BLA complementation, fluorescence; Toll-like receptor 9 (Homo sapiens) + Myeloid differentiation primary response protein …; CCF4 FRET ratio; inhibition, % at 4.98 µM; actives 0.21% (n = 340,000); AID 504734, 2011;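 active = inhibition above the mean over all tested compounds plus 3 SD, cut at about 21% in these data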
NOD2-RIPK2 inh = NOD2-RIPK2 binding disruptors in cells, primary screen, fluorescence, CHO cells, BLA complementation; CCF4 ratio; inhibition, % at 4.98 µM; actives 0.38% (n = 360,000); in the data active = inhibition above about 21%
m5-HT2A agonist = mouse Htr2a agonists via beta-arrestin recruitment, primary screen, cell-based, luminescence; activation, % at 7.6 µM; 5-hydroxytryptamine receptor 2A (Mus musculus), P35363; actives 0.66% (n = 360,000); CHO-K1 mHTR2A beta-arrestin complementation; percent of 30 µM serotonin response;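 active = activation above a run cutoff, the mean activation of all tested compounds plus 3 SD, cut at about 14% in these data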
TLR4-MyD88 BLA = inhibitors of TLR4-MyD88 association in cells, primary screen, cell-based, HeLa CL3-4, BLA complementation, FRET ratio; Toll-like receptor 4 (Homo sapiens) + Myeloid differentiation primary response protein …; inhibition, % at 8.4 µM; actives 0.18% (n = 200,000); HeLa CL3-4 TLR4/MyD88 BLA complementation; AID 861, 2007; in the data active = inhibition above about 25%
CRFBP-R2 block = antagonists of CRF-BP/CRF-R2 complex, primary screen, cell-based, HEK293, calcium dye fluorescence, uHTS. CRF-induced calcium fluorescence. inhibition, % at 11.8 µM. actives 0.59% (n = 350,000). AID 588475, 2011;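 active = inhibition of the ligand-induced calcium signal above about 50% at the single tested concentration, limit read from the data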
ABHD5-PLIN5 conf = ABHD5-PLIN5 interaction inhibitors, confirmation, biochemical, luminescence | AID 651612, 2012 | actives 67% (n = 2,200) | shares compounds with ABHD5 PLIN5 PPI | inhibition, % at 4 µM; in the data active = inhibition above about 23%
HNF4 split-luc = HNF4 dimerization inhibitors, counter-screen for ABHD5-PLIN5 interaction inhibitor project, biochemical, split-luciferase complementation, luminescence; shares compounds with ABHD5 PLIN5 PPI; inhibition, % at 4 µM; actives 77% (n = 2,200);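 active = mean inhibition across replicate wells exceeding the computed hit threshold, cut at about 13% in these data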;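 note: light from luciferase halves that rejoin when HNF4 fusion proteins dimerize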
Target sequence (P41235 whole entry, looked up, the tested form may be a part): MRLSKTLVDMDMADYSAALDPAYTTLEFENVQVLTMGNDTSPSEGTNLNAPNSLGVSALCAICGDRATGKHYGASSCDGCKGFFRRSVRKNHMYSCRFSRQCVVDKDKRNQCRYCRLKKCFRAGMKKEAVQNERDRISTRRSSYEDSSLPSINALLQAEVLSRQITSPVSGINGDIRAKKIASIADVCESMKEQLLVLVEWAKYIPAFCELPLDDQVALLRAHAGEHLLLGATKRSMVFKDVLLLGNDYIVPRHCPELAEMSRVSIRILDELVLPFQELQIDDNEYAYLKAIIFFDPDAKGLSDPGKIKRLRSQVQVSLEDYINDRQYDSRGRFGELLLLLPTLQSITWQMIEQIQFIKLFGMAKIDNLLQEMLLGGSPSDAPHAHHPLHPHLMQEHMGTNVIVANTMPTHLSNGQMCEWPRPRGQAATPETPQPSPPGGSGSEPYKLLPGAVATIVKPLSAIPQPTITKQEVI
Each line names hits and unclear results; the compound was inactive in the other large screens (follow-up assays come after a bar, where shown).

O=C(NCc1cccc(F)c1)c1cccc2c1C(=O)c1ccc(N3CCOCC3)cc1S2(=O)=O	ABHD5 PLIN5 PPI 25 (no result: TLR4-MyD88 BLA) | ABHD5-PLIN5 conf inactive | HNF4 split-luc 16
O=C(CC(Sc1ccc(Br)cc1)C(=O)O)c1ccc(F)cc1 (stereo not given)	ABHD5 PLIN5 PPI 66 (no result: TLR4-MyD88 BLA) | ABHD5-PLIN5 conf 42 | HNF4 split-luc 80
C=CCn1c(SCC(C)=O)nc2scc(-c3ccco3)c2c1=O	ABHD5 PLIN5 PPI 34 (no result: TLR4-MyD88 BLA) | ABHD5-PLIN5 conf 54 | HNF4 split-luc 85
COc1ccc(/C=C/C(=O)c2ccc(NC3=NCCCS3)cc2)cc1OC	ABHD5 PLIN5 PPI 36 | ABHD5-PLIN5 conf 47 | HNF4 split-luc 40
CC(=O)Cc1cc(O)c2ccccc2c1OC(=O)c1ccc(Br)cc1	ABHD5 PLIN5 PPI 73, CRFBP-R2 block 68 (no result: TLR4-MyD88 BLA) | ABHD5-PLIN5 conf 83 | HNF4 split-luc 13
COC(=O)C1=CN(c2ccc(C(C)(C)C)cc2)C(N)=C(C#N)C1c1ccccc1F (stereo not given)	none (no result: TLR9-MyD88 inh, TLR4-MyD88 BLA, CRFBP-R2 block)
CC(C)C(C)(C#N)NC(=O)CSc1nc2scc(-c3ccco3)c2c(=O)n1-c1ccccc1 (stereo not given)	ABHD5 PLIN5 PPI 25 | ABHD5-PLIN5 conf 30 | HNF4 split-luc 93
CCOc1ccc(C=NNc2ccc(S(=O)(=O)Nc3ccccc3C(=O)O)cc2[N+](=O)[O-])cc1	none (no result: TLR4-MyD88 BLA)
Cn1nnnc1Sc1ncnc2scc(-c3ccc[nH]3)c12	ABHD5 PLIN5 PPI 42 (no result: TLR4-MyD88 BLA) | ABHD5-PLIN5 conf 40 | HNF4 split-luc 37
Cc1cc(N2CCCC2)c(F)cc1/C=C\[N+](=O)[O-]	ABHD5 PLIN5 PPI 47 | ABHD5-PLIN5 conf 97 | HNF4 split-luc 95
COC(=O)[C@@]1(Cc2ccc(F)cc2)[C@H]2c3cc(C(=O)N(C)C)n(CCCNc4ncc(C(F)(F)F)cc4Cl)c3C[C@H]2CN1C(=O)c1ccccc1	ABHD5 PLIN5 PPI 25 (no result: TLR9-MyD88 inh, TLR4-MyD88 BLA, CRFBP-R2 block) | ABHD5-PLIN5 conf inactive | HNF4 split-luc inactive
CSC(=Nc1ccccc1)N=C(SCc1ccccc1)N(C)C	ABHD5 PLIN5 PPI 81 (no result: TLR4-MyD88 BLA) | ABHD5-PLIN5 conf 96 | HNF4 split-luc 57
CC(=O)N=c1c(C#N)cc2c(=O)n3cccc(C)c3nc2n1Cc1ccco1	ABHD5 PLIN5 PPI 49 (no result: TLR9-MyD88 inh, TLR4-MyD88 BLA) | ABHD5-PLIN5 conf inactive | HNF4 split-luc 14
Oc1c(C(c2ccccc2)N2CCOCC2)ccc2ccccc12 (stereo not given)	ABHD5 PLIN5 PPI 40 (no result: TLR4-MyD88 BLA) | ABHD5-PLIN5 conf 102 | HNF4 split-luc 106
CCN1c2ccccc2NC2N=C(OC)C(c3ccccc3)C21 (stereo not given)	ABHD5 PLIN5 PPI 48 | ABHD5-PLIN5 conf inactive | HNF4 split-luc 13
C=CCN1C(c2ccccc2)=CS/C1=C(/C#N)c1nnc(N2CCOCC2)n1-c1ccccc1	none
O=C(/C=C/c1ccc([N+](=O)[O-])cc1)c1cccnc1	ABHD5 PLIN5 PPI 30 | ABHD5-PLIN5 conf 83 | HNF4 split-luc 93
CCOC(=O)c1ccc(S(=O)(=O)N2CCC(C(=O)NCC3COc4ccccc4O3)CC2)cc1 (stereo not given)	none (no result: TLR4-MyD88 BLA)
Cc1ccccc1N=Nc1ccc(O)c2ncccc12	none
Cc1ccc(C(=O)NCc2ccco2)cc1S(=O)(=O)N1CCCCC1	ABHD5 PLIN5 PPI 26 | ABHD5-PLIN5 conf inactive | HNF4 split-luc inactive
OC[C@@H]1CN(Cc2ccc(F)cc2)C[C@H](n2cnc3c(N4CCN(c5ccccc5)CC4)ncnc32)O1	none (no result: TLR9-MyD88 inh, TLR4-MyD88 BLA, CRFBP-R2 block)
COc1ccc(C(=O)/C=C2\C(=O)Nc3ccc(Br)cc32)cc1	ABHD5 PLIN5 PPI 85 (no result: TLR4-MyD88 BLA) | ABHD5-PLIN5 conf 97 | HNF4 split-luc 91
O=C(CSc1nc2ccccc2c(=O)n1CCCN1CCOCC1)Nc1ccc(F)c(Cl)c1	none (no result: TLR4-MyD88 BLA)
O=C1NC[C@@H](CCCCN2CCN(CCc3ccc(O)cc3)C(=O)C2=O)N(CCC2CCCCC2)C1=O	none (no result: TLR9-MyD88 inh, TLR4-MyD88 BLA, CRFBP-R2 block)
CCOc1ccccc1NC(=O)C1CCCN1S(=O)(=O)c1ccc2c(c1)C(C)(C)C(=O)N2C (stereo not given)	none (no result: TLR9-MyD88 inh, TLR4-MyD88 BLA, CRFBP-R2 block)
CN1OC[C@@H]2CN(C(=O)CCc3ccccc3)[C@H](c3ccc(N4CCCCC4)cc3)C[C@@H]21	none (no result: TLR9-MyD88 inh, TLR4-MyD88 BLA, CRFBP-R2 block)
O=C(Nc1ccc(F)cc1)C(c1cccc(F)c1)N1CCN(c2cccc(C(F)(F)F)n2)CC1 (stereo not given)	none (no result: TLR9-MyD88 inh, TLR4-MyD88 BLA, CRFBP-R2 block)
O=C1c2ccccc2C(c2nnnn2C2CCCCC2)N1CCc1ccc(O)cc1 (stereo not given)	none (no result: TLR9-MyD88 inh, TLR4-MyD88 BLA, CRFBP-R2 block)
COc1ccc(C(=O)NCCCC2CCCC2)cc1OC1CCN(C(C)C)CC1	none (no result: TLR4-MyD88 BLA)
CCOc1ccc(C(=O)CC(Sc2ccc(C)cc2)C(=O)O)cc1 (stereo not given)	ABHD5 PLIN5 PPI 60 | ABHD5-PLIN5 conf inactive | HNF4 split-luc 69
COc1cccc(/C=C2/CCC(CN(C)C)C2=O)c1 (stereo not given)	ABHD5 PLIN5 PPI 58 (no result: TLR4-MyD88 BLA) | ABHD5-PLIN5 conf 101 | HNF4 split-luc 104
COCCN(C(=O)COC(=O)c1ccc2c(c1)OCO2)c1c(N)n(Cc2ccccc2)c(=O)[nH]c1=O	none (no result: TLR4-MyD88 BLA)
COc1ccc(Cl)cc1NC(=O)CC(=O)Nc1cc(Cl)ccc1OC	none (no result: TLR4-MyD88 BLA)
N#Cc1cc2c(=O)n3ccccc3nc2n(Cc2ccco2)c1=NC(=O)c1ccco1	ABHD5 PLIN5 PPI 50 | ABHD5-PLIN5 conf inactive | HNF4 split-luc 26
CCN(CC)C(=O)c1cccc(-c2csc(C(NC(C)=O)c3cccc(OC)c3)n2)c1 (stereo not given)	none (no result: TLR9-MyD88 inh, TLR4-MyD88 BLA, CRFBP-R2 block)
COc1ccc(NC(=O)CN(C)C(=O)C2CC(=O)N(Cc3ccc(C)cc3)C2)cc1 (stereo not given)	none (no result: TLR4-MyD88 BLA)
C=CCn1c(SCc2ccc3c(c2)OCO3)nc2scc(-c3ccco3)c2c1=O	ABHD5 PLIN5 PPI 36 | ABHD5-PLIN5 conf inactive | HNF4 split-luc inactive
CCOc1nc(C)ccc1-c1noc(-c2ccco2)n1	none
Cc1cccc(OCCNc2cc(N3CCN(CCO)CC3)ccc2[N+](=O)[O-])c1	ABHD5 PLIN5 PPI 27 | ABHD5-PLIN5 conf inactive | HNF4 split-luc inactive
CCCCn1c(=O)n(CC(=O)Nc2ccc(C)c(Cl)c2)c(=O)c2c1ncn2Cc1ccco1	ABHD5 PLIN5 PPI 36 | ABHD5-PLIN5 conf 26 | HNF4 split-luc inactive
COc1ccc(/C=C/C(=O)c2c(O)c(OC)c3occc3c2OC)cc1	ABHD5 PLIN5 PPI 49 | ABHD5-PLIN5 conf 79 | HNF4 split-luc 65
CC1=Cc2ccccc2C(C#N)N1C(=O)c1ccccc1 (stereo not given)	none
CC(C)N1C(=O)C(=O)N(CC(=O)N2c3ccccc3CC2C)C1=O (stereo not given)	none (no result: TLR4-MyD88 BLA)
O=C(Nc1ccc(Cl)cc1)Nn1cnnc1	none (no result: TLR4-MyD88 BLA)
